According to PubChem BioAssay AID1159580 (chemical genetic matrix, 2015):
Values joined by “and” are separate entries in the source; they are usually repeats but may differ in a detail not shown here. Equal values may be shown once. Among all 5,500 compounds or so, about 2,000 (36%) were called active. Another 18% or so got no clear call; they are omitted. Rule as the data show it: active = normalized growth mostly below about 0.91 (no sharp cut-off); inconclusive = no clear call, values can overlap the other calls; inactive = mostly above about 0.92. The list shows a part of the results.

Assay: chemical genetic growth profiling, strain panel (AID 1159580);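 also: tested at 20 µM; growth read once vehicle control cultures reached saturation at 30 °C; 1 = growth at the plate median or of vehicle wells; lower values mean less growth of the strain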
Conditions: growth OD

Measured: normalized growth

C=CCc1ccccc1OCC(O)CNC(C)C (stereo unspecified)
inactive: S. cerevisiae deletion strains, locus YJR066W, strain TOR1, active compounds read low 0.924 | S. cerevisiae deletion strains, locus YJR075W, strain HOC1, active compounds read low 1.01 and 1 | S. cerevisiae deletion strains, locus YKL009W, strain mrt4, active compounds read low 1 | S. cerevisiae deletion strains, locus YKL068W, active compounds read low 1.01 | S. cerevisiae deletion strains, locus YKL085W, strain MDH1 (second series), active compounds read low 1.01 | S. cerevisiae deletion strains, locus YKL085W, strain MDH1, active compounds read low 1.01 | S. cerevisiae deletion strains, locus YKL160W, strain elf1, active compounds read low 1 | S. cerevisiae deletion strains, locus YKL190W, strain CNB1, active compounds read low 1 | S. cerevisiae deletion strains, locus YKR001C, strain vps1, active compounds read low 1.03 | S. cerevisiae deletion strains, locus YKR026C, strain gcn3, active compounds read low 0.988 | S. cerevisiae deletion strains, locus YKR091W, strain srl3, active compounds read low 0.997 | S. cerevisiae deletion strains, locus YLL001W, strain dnm1, active compounds read low 1.01 | S. cerevisiae deletion strains, locus YLL026W, active compounds read low 0.991 | S. cerevisiae deletion strains, locus YLL041C, strain sdh2, active compounds read low 0.992 | S. cerevisiae deletion strains, locus YLR027C, strain aat2, active compounds read low 0.99 | S. cerevisiae deletion strains, locus YLR039C, strain RIC1, active compounds read low 1.06 | S. cerevisiae deletion strains, locus YLR058C, strain SHM2, active compounds read low 1.01 | S. cerevisiae deletion strains, locus YLR102C, strain apc9, active compounds read low 1.01 | S. cerevisiae deletion strains, locus YLR113W, strain HOG1, active compounds read low 0.983 | S. cerevisiae deletion strains, locus YLR221C, strain rsa3, active compounds read low 0.992 | S. cerevisiae deletion strains, locus YLR258W, strain gsy2, active compounds read low 0.99 | S. cerevisiae deletion strains, locus YLR262C, strain YPT6 (second series), active compounds read low 1.02 | S. cerevisiae deletion strains, locus YLR262C, strain YPT6, active compounds read low 1.06 | S. cerevisiae deletion strains, locus YLR268W, strain sec22, active compounds read low 1.03 | S. cerevisiae deletion strains, locus YLR320W, strain mms22, active compounds read low 0.994 | S. cerevisiae deletion strains, locus YLR330W, strain CHS5, active compounds read low 0.988 | S. cerevisiae deletion strains, locus YLR342W, strain FKS1 (second series), active compounds read low 0.974 | S. cerevisiae deletion strains, locus YLR342W, strain FKS1, active compounds read low 0.995 | S. cerevisiae deletion strains, locus YLR357W, strain rsc2, active compounds read low 0.967 | S. cerevisiae deletion strains, locus YLR370C, strain arc18, active compounds read low 1.01 | S. cerevisiae deletion strains, locus YLR371W, strain rom2, active compounds read low 1.01 | S. cerevisiae deletion strains, locus YLR384C, strain iki3, active compounds read low 0.997 | S. cerevisiae deletion strains, locus YLR418C, strain cdc73, active compounds read low 1.04 | S. cerevisiae deletion strains, locus YML016C, strain PPZ1, active compounds read low 1 | S. cerevisiae deletion strains, locus YML032C, strain rad52, active compounds read low 1.01 | S. cerevisiae deletion strains, locus YML120C, strain ndi1, active compounds read low 0.994 | S. cerevisiae deletion strains, locus YML124C, strain tub3, active compounds read low 1.01 | S. cerevisiae deletion strains, locus YMR058W, strain fet3, active compounds read low 1 | S. cerevisiae deletion strains, locus YMR078C, strain ctf18, active compounds read low 1.01 | S. cerevisiae deletion strains, locus YMR125W, strain sto1, active compounds read low 0.993 | S. cerevisiae deletion strains, locus YMR129W, active compounds read low 1 | S. cerevisiae deletion strains, locus YMR205C, strain PFK2, active compounds read low 0.98 | S. cerevisiae deletion strains, locus YMR223W, strain ubp8, active compounds read low 1 | S. cerevisiae deletion strains, locus YMR231W, strain pep5, active compounds read low 0.995 | S. cerevisiae deletion strains, locus YMR263W, strain SAP30, active compounds read low 1.01 | S. cerevisiae deletion strains, locus YMR307W, strain GAS1, active compounds read low 1.02 | S. cerevisiae deletion strains, locus YNL067W, strain RPL9B, active compounds read low 1.01 | S. cerevisiae deletion strains, locus YNL071W, strain lat1, active compounds read low 1 | S. cerevisiae deletion strains, locus YNL128W, strain TEP1, active compounds read low 1.01 and 0.998 | S. cerevisiae deletion strains, locus YNL153C, strain GIM3, active compounds read low 1 | S. cerevisiae deletion strains, locus YNL175C, strain NOP13, active compounds read low 0.973 | S. cerevisiae deletion strains, locus YNL183C, strain NPR1, active compounds read low 0.924 | S. cerevisiae deletion strains, locus YNL209W, strain ssb2, active compounds read low 1.01 | S. cerevisiae deletion strains, locus YNL224C, strain SQS1, active compounds read low 0.972 | S. cerevisiae deletion strains, locus YNL233W, strain BNI4, active compounds read low 0.982 | S. cerevisiae deletion strains, locus YNL248C, strain rpa49, active compounds read low 1.01 | S. cerevisiae deletion strains, locus YNL250W, strain rad50, active compounds read low 1.01 | S. cerevisiae deletion strains, locus YNL271C, strain bni1, active compounds read low 1.01 | S. cerevisiae deletion strains, locus YNL298W, strain CLA4, active compounds read low 1.02 | S. cerevisiae deletion strains, locus YNL307C, strain MCK1, active compounds read low 1.03 | S. cerevisiae deletion strains, locus YNL322C, strain KRE1 (second series), active compounds read low 0.991 | S. cerevisiae deletion strains, locus YNL322C, strain KRE1, active compounds read low 1 | S. cerevisiae deletion strains, locus YNR049C, strain mso1, active compounds read low 0.988 | S. cerevisiae deletion strains, locus YNR052C, strain pop2, active compounds read low 1.01 | S. cerevisiae deletion strains, locus YOL006C, strain TOP1, active compounds read low 1.05 | S. cerevisiae deletion strains, locus YOL012C, strain htz1 0.911 | S. cerevisiae deletion strains, locus YOL147C, strain pex11, active compounds read low 1.01 | S. cerevisiae deletion strains, locus YOR001W, strain rrp6, active compounds read low 0.997 | S. cerevisiae deletion strains, locus YOR061W, strain CKA2, active compounds read low 1.01 | S. cerevisiae deletion strains, locus YOR069W, strain VPS5, active compounds read low 1.01 | S. cerevisiae deletion strains, locus YOR070C, strain gyp1, active compounds read low 0.997 | S. cerevisiae deletion strains, locus YOR080W, strain dia2, active compounds read low 0.993 | S. cerevisiae deletion strains, locus YOR083W, strain WHI5 (second series), active compounds read low 0.978 | S. cerevisiae deletion strains, locus YOR083W, strain WHI5, active compounds read low 1.01 | S. cerevisiae deletion strains, locus YOR106W, strain vam3, active compounds read low 1.05 | S. cerevisiae deletion strains, locus YOR136W, strain idh2, active compounds read low 1 | S. cerevisiae deletion strains, locus YOR144C, strain elg1, active compounds read low 1 | S. cerevisiae deletion strains, locus YOR184W, strain ser1, active compounds read low 1.03 | S. cerevisiae deletion strains, locus YOR231W, strain MKK1, active compounds read low 0.983 | S. cerevisiae deletion strains, locus YOR265W, strain rbl2, active compounds read low 1 | S. cerevisiae deletion strains, locus YOR270C, strain vph1, active compounds read low 1.07 | S. cerevisiae deletion strains, locus YOR290C, strain snf2, active compounds read low 0.923 | S. cerevisiae deletion strains, locus YOR316C, strain cot1, active compounds read low 1.01 | S. cerevisiae deletion strains, locus YPL051W, strain arl3, active compounds read low 1.01 | S. cerevisiae deletion strains, locus YPL055C, strain LGE1, active compounds read low 1 | S. cerevisiae deletion strains, locus YPL078C, strain atp4, active compounds read low 1.01 | S. cerevisiae deletion strains, locus YPL106C, strain sse1, active compounds read low 0.987 | S. cerevisiae deletion strains, locus YPL240C, strain hsp82, active compounds read low 1.01 | S. cerevisiae deletion strains, locus YPL241C, strain CIN2, active compounds read low 0.997 | S. cerevisiae deletion strains, locus YPL256C, strain CLN2, active compounds read low 0.981 | S. cerevisiae deletion strains, locus YPR119W, strain clb2, active compounds read low 1.01 | S. cerevisiae deletion strains, locus YPR141C, strain kar3, active compounds read low 1.02 | S. cerevisiae deletion strains, locus YPR163C, strain tif3, active compounds read low 1.01 | S. cerevisiae deletion strains, locus YPR167C, strain met16, active compounds read low 1.01 | S. cerevisiae deletion strains, strain wtn01, active compounds read low 1.01 | S. cerevisiae strains, strain wild type, active compounds read low 1
